Records with an inconclusive call do not appear. Calls of active or inactive are those of the source. Unless noted, the rule behind the calls is not given here.

Data on nine molecules can be found in PubChem BioAssay (NCATS).

A short description of assay [1]: qHTS profiling of the MIPE4 collection as inhibitors of Plasmodium falciparum (DD2) proliferation (AID 743345). Particulars: P. falciparum Dd2 in erythrocytes, SYBR Green DNA, 72 h; at 28.5 µM (top of the series) unless noted. In outline:
(§1)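 Parasite DNA was quantified by SYBR Green I fluorescence (ex 485, em 535 nm) after overnight lysis in saponin/Triton buffer at room temperature. Cultures at 0.3% parasitemia and 2.5% hematocrit were first exposed to compound for 72 h at 37 C; signals were normalised to artemisinin (0.29 uM) and vehicle wells.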
Background: Quantitative high-throughput screening tests each substance at several concentrations.

The nature of assay [2]: qHTS profiling of the MIPE4 collection as inhibitors of Plasmodium falciparum (DD2) proliferation (Rep 2) (AID 743346). Particulars: P. falciparum Dd2 in erythrocytes, SYBR Green DNA, 72 h; at 28.5 µM (top of the series) unless noted. In outline: as §1
Assay [3] can be described thus: qHTS profiling of the MIPE4 collection as inhibitors of Plasmodium falciparum (HB3) proliferation (AID 743347).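 Note: plate controls were DMSO vehicle wells for no effect and artemisinin wells for full effect.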 The conditions noted are these: P. falciparum HB3 in erythrocytes, SYBR Green DNA, 72 h; at 28.5 µM (top of the series) unless noted. In outline:
as §1

Assay [4] can be described thus: High-throughput drug toxicity screening in the BPDCN cell line Gen2.2 (AID 1224824).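 Note: cells exposed to compounds for 48 h before reading.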 Particulars: Gen2.2 BPDCN cells; at 45.8 µM (top of the series) unless noted. Summed up:
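CellTiter-Glo luminescence after 48 h compound exposure of Gen2.2 cells; percent activity set with DMSO as 100% and bortezomib (9.2 uM final) as 0%. Cells seeded at 500 per well, RPMI + 10% FBS, 37 °C.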

A short description of assay [5]: High-throughput drug toxicity screening in the BPDCN cell line Cal-1 (AID 1224825). Particulars: Cal-1 BPDCN cell viability, qHTS; at 45.8 µM (top of the series) unless noted. In outline:
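CellTiter-Glo luminescence after 48 h compound exposure; percent activity scaled with DMSO as 100% and bortezomib (9.2 uM final) as 0%. Cal-1 cells seeded at 500/well in RPMI, 10% FBS, no phenol red.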

Assay [6] can be described thus: qHTS assay for measurement of the activity of small molecule inhibitors on Zika virus induced Caspase-3 activity in human astrocytoma cells (AID 1224859; active = well fitted inhibition curve with a large enough effect;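 note: plate controls were ZIKV-infected untreated cells for no effect and uninfected cells for full effect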). In outline: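 Human SNB-19 astrocytoma cells in RPMI 1640 with 10% FBS receive compound one hour ahead of Zika virus at 2 FFU/cell. After 6 h infection, caspase-3/7 activity is detected by Caspase-Glo luminescence.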

Assay [7] can be described thus: qHTS Screen of the MIPE 4.0 Collection Against Ewings Sarcoma (RDES) (AID 1259252; active = well fitted inhibition curve with a large enough effect; note: nearly all actives have a fitted effect of over 35% in size; note: potency is the fitted concentration of half-maximal effect). In outline:
(§2)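 Dose series incubated 48 h with cells in RPMI plus 5% FBS, glutamine and penicillin/streptomycin; cell viability then quantified via CellTiter-Glo.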

A short description of assay [8]: qHTS Screen of the MIPE 4.0 Collection Against Ewings Sarcoma (TC71) (AID 1259253; active = well fitted inhibition curve with a large enough effect; note: nearly all actives have a fitted effect of over 40% in size; note: potency is the fitted concentration of half-maximal effect). Summed up: as §2
A short description of assay [9]: qHTS Screen of the MIPE 4.0 Collection Against Ewings Sarcoma (EW8) (AID 1259255; active = well fitted inhibition curve with a large enough effect; note: nearly all actives have a fitted effect of over 35% in size; note: potency is the fitted concentration of half-maximal effect;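 for viability: 100% = DMSO-treated cells and 0% = medium-only wells without cells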). In outline: as §2

As to `CC(C)n1cnc2c(NCCc3ccc(O)cc3)nc(-c3csc4ccccc34)nc21`, the parasite growth remaining, % of DMSO control (lower = more inhibition) in assay [1] was 9.54%. Moreover, in assay [2], the parasite growth, % of control (lower = inhibition) worked out at 13.2%. Further, the growth, % of control in assay [3] was 8.98%. Also, the cell viability, % of control (lower = more cytotoxic) in assay [4] amounted to 11.4%. The viability (% of control) in assay [5] was 2.43%. For the same molecule, the Potency result in assay [6] was “inactive”. The Potency is 2.35 µM (active) in assay [7], 4.18 µM (active) in [8] and 13.2 µM (active) in assay [9].
Consider `CCc1ccc(C(=O)Nc2cc(CN3CCN(C)CC3)cc(C(F)(F)F)c2)cc1C#Cc1cnc2ccnn2c1`, for which, in [1], the parasite growth remaining, % of DMSO control (lower = more inhibition) was determined as 6.73%. Besides, the parasite growth, % of control (lower = inhibition) in assay [2] was 10.5%. Besides, the growth, % of control in assay [3] turned out to be 3.13%. The cell viability, % of control (lower = more cytotoxic) in assay [4] is 4.8%. Besides, the viability (% of control) in assay [5] was 4.46%. In addition, the Potency in assay [7] is 20.9 µM (active); in [8] it was 29.6 µM (active); in [9], 16.6 µM (active).
In the case of `Cc1ccc2nc(NCCN)c3ncc(C)n3c2c1`, the parasite growth remaining, % of DMSO control (lower = more inhibition) in [1] is 41.2%. For the same molecule, the parasite growth, % of control (lower = inhibition) in [2] amounted to 33.4%. In addition, the cell viability, % of control (lower = more cytotoxic) in assay [4] was determined as 2.46%. Besides, in assay [5], the viability (% of control) worked out at 3.39%. Further, the Potency is 6.62 µM (active) in assay [7], 4.18 µM (active) in assay [8] and 9.35 µM (active) in assay [9].
On to `COc1cc2c(Nc3ccc(Cl)c(Cl)c3F)ncnc2cc1OCC1C[C@@H]2CN(C)C[C@H]2C1`, for which the parasite growth remaining, % of DMSO control (lower = more inhibition) in assay [1] was found to be 7.75%. In addition, in assay [2], the parasite growth, % of control (lower = inhibition) was found to be 18.3%. In [3], this molecule displayed a growth, % of control of 7.13%. Further, the cell viability, % of control (lower = more cytotoxic) in assay [4] amounted to 2.56%. The viability (% of control) in [5] was determined as 2.8%. For the same molecule, the Potency result in assay [6] is “inactive”. Also, the Potency in assay [7] is 14.8 µM (active); in assay [8], 10.5 µM (active); in assay [9], 11.8 µM (active).
As for `O=C1NC(=O)C(=Cc2ccc3nccc(-c4ccncc4)c3c2)S1`, the parasite growth remaining, % of DMSO control (lower = more inhibition) in [1] amounted to 7.95%. For the same molecule, the parasite growth, % of control (lower = inhibition) in [2] came to 7.98%. Further, in [3], the growth, % of control was found to be 3.52%. Moreover, in [4], the cell viability, % of control (lower = more cytotoxic) was found to be 3.73%. For the same molecule, the viability (% of control) in assay [5] amounted to 4.43%. In addition, the Potency result in assay [6] is “inactive”. The figures for the Potency in [7], in assay [8] and in [9] were 0.187 µM (active), 0.166 µM (active) and 0.132 µM (active), respectively.
`Oc1cc2c(cc1O)C1c3ccc(O)c(O)c3OCC1(O)C2` (stereo unspecified): the parasite growth remaining, % of DMSO control (lower = more inhibition) in [1] worked out at 106%. Besides, the parasite growth, % of control (lower = inhibition) in [2] was 15.2%. In [4], the cell viability, % of control (lower = more cytotoxic) came out at 167%. The viability (% of control) in assay [5] came out at 105%. Further, the Potency result in assay [6], in assay [7], in assay [8] and in [9] was “inactive” in each case.
As to `O=c1[nH]c(=O)n([C@H]2C[C@@H](O)[C@@H](CO)O2)cc1F`, the parasite growth remaining, % of DMSO control (lower = more inhibition) in assay [1] is 79.8%. Moreover, the parasite growth, % of control (lower = inhibition) in [2] was 58.8%. The growth, % of control in [3] was 138%. Moreover, in [4], the cell viability, % of control (lower = more cytotoxic) worked out at 74.8%. Also, in assay [5], the viability (% of control) worked out at 19.4%. The Potency entry in assay [6] was “inactive”. The Potency is 0.059 µM (active) in assay [7], 0.0935 µM (active) in assay [8] and 0.059 µM (active) in assay [9].
Take `Nc1nc(=O)n([C@H]2CSC(CO)O2)cc1F` (stereo partly specified): the parasite growth remaining, % of DMSO control (lower = more inhibition) in assay [1] is 99.2%. The parasite growth, % of control (lower = inhibition) in assay [2] was found to be 160%. The molecule also had a growth, % of control in assay [3] of 250%. In addition, in assay [4], the cell viability, % of control (lower = more cytotoxic) worked out at 249%. Moreover, in assay [5], the viability (% of control) was found to be 102%. Also, the Potency entry in [6], in assay [8] and in [9] was “inactive” each time.
For the molecule `C=CC(=O)N1CCc2ccc(-n3c(=O)ccc4cnc5ccc(-c6cnn(C)c6)cc5c43)cc21`, in assay [1], the parasite growth remaining, % of DMSO control (lower = more inhibition) turned out to be 8.35%. In addition, in [2], the parasite growth, % of control (lower = inhibition) was 8.38%. The growth, % of control in assay [3] came to 4.27%. Further, the cell viability, % of control (lower = more cytotoxic) in [4] is 1.99%. In addition, the viability (% of control) in assay [5] was 2.44%. The Potency entry in [6] is “inactive”. In addition, the results for the Potency in assay [7], in assay [8] and in assay [9] were 6.62 µM (active), 3.32 µM (active) and 3.32 µM (active), respectively.
